LGR2 antag: blocks bursicon-induced cAMP signaling via Drosophila LGR2; HEK293 LGR2, CRE-luciferase, bursicon-stimulated, 4 h; inhibition, % at 9.99 µM; hit rate 0.35% among 380,000; AID 720647;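 active = drop in luminescence signal, shown as inhibition above about 50% in the replicate tests, limit read from the data, passing the limit was not always enough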;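 also: agonist challenge used bursicon conditioned medium at about half maximal strength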
TROY signal inh: blocks TROY-dependent signaling in reporter cells. AID 1347056. inhibition, % at 10 µM. hit rate 0.98% among 360,000. Q293 LMP1-TROYcd NF-kB luciferase reporter, 4 h;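 active = compounds whose plate-normalised and pattern-corrected inhibition of the luciferase reporter signal at the single screening dose is 50% or more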
EWS-Fli block: blocks EWS/Fli oncoprotein-driven transcription | A673 NR0B1-luciferase reporter, viability-normalised | inhibition, % at 12.6 µM | hit rate 0.67% among 350,000 | AID 651661;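 active = mean inhibition of at least 50% after viability correction, with every replicate also passing that limit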;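 also: firefly luciferase signal divided by Alamar Blue viability fluorescence both relative to DMSO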
TWEAK Fn14 block: TWEAK-Fn14 signaling inhibition | TWEAK-stimulated Fn14 reporter cells, luciferase luminescence, 8 h | inhibition, % at 10 µM | hit rate 2% among 360,000 | AID 1159606; in the data active = inhibition above about 50%
EBV LMP1 NFkB: Epstein-Barr LMP1 NF-kappaB reporter inhibition. AID 504558. hit rate 0.69% among 350,000. inhibition, % at 12.5 µM. LMP1-induced NF-kappaB luciferase reporter cells, luminescence; in the data active = inhibition above about 41%;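 also: 0% = neutral control wells and 100% = reference inhibitor control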
Starred values were filed as active, the others as inactive; ? = inconclusive; / = no result shown; ! = not confirmed by another sample. Shown are actives, neighbours in structure and some others; about 2.5% of the full set was active somewhere.

SMILES	LGR2 antag	TROY signal inh	EWS-Fli block	TWEAK Fn14 block	EBV LMP1 NFkB
O=C(CN(c1ccc(Br)cc1)S(=O)(=O)c1ccc(Cl)c([N+](=O)[O-])c1)NCCc1ccccc1	29	10	13	-19	-6
O=C(c1ccncc1)N1CC2(C1)[C@@H](c1ccccc1)[C@@H](CO)N2C(=O)CC1CC1	6	/	13	/	/
O=C1[C@H]2[C@@H](c3ccc(C(F)(F)F)cc3)N[C@]3(CCCN(Cc4ccc(F)cc4)C3=O)[C@H]2C(=O)N1Cc1ccccc1	17	-3	2	95*	-13
CN(C)c1ccc(/C=C/c2nc3ccccc3s2)cc1	/	65*	/	105*	25
COc1ccc(/C(N)=N/OC(=O)c2cccc([N+](=O)[O-])c2C)cc1	19	-42	-26	-20	-22
CC(C)NC(=O)N(C)C[C@H]1Oc2ccc(NC(=O)Nc3cccc4ccccc34)cc2C(=O)N([C@@H](C)CO)C[C@@H]1C	-18	/	-6	/	/
CN(CCOc1ccc(Cl)cc1)C(=O)c1cccc(S(=O)(=O)N2CCN(c3ccc(F)cc3)CC2)c1	/	13	/	64*	3
CNC[C@@H]1Oc2ccc(NS(=O)(=O)c3ccc(Cl)cc3)cc2C(=O)N([C@@H](C)CO)C[C@H]1C	-2	/	2	/	/
C[C@@H]1CN([C@@H](C)CO)C(=O)c2cc(NS(=O)(=O)c3cn(C)cn3)ccc2O[C@H]1CN(C)Cc1ccc(Cl)c(Cl)c1	-1	/	1	/	/
O=C(NCC1CCCCC1)[C@H]1[C@H](CO)[C@H]2Cn3c(ccc(C4=CCCC4)c3=O)[C@@H]1N2	2	/	3	/	/
O=C(CCl)N1N=C(c2ccco2)CC1c1cccs1 (stereo not given)	/	17	/	10	66*
Cc1ccc(C)c(NC2=C(Cl)C(=O)OC2OC(=O)c2ccco2)c1 (stereo not given)	5	-1	12	59*	-1
CC(=O)N(C)C[C@@H]1Oc2cc(C#Cc3cccc(F)c3)ccc2S(=O)(=O)N([C@H](C)CO)C[C@H]1C	11	/	1	/	/
CC(C)NC(=O)N(C)C[C@@H]1OCCCC[C@H](C)Oc2ccc(NS(=O)(=O)c3ccccc3)cc2C(=O)N([C@@H](C)CO)C[C@@H]1C	10	/	5	/	/
C[C@@H]1CN([C@@H](C)CO)C(=O)Cc2cc(NC(=O)CCCCCC(=O)Nc3ccccc3N)ccc2O[C@@H]1CN(C)S(=O)(=O)c1cn(C)cn1	7	/	-17	/	/
COC(=O)c1cc(OC)c(OC)cc1NC(=S)NC(=O)c1ccco1	13	7	-5	74*	6
CC=Cc1ccc2n(c1=O)C[C@H]1[C@H](CO)[C@@H](C(=O)Nc3ccc(-c4ccccc4)cc3)N(C(=O)CC)[C@@H]21 (mixture of isomers)	-4	/	2	/	/
CC(=O)O[C@H](CC(=O)O)C[N+](C)(C)C	-8	-15	-7	-19	59*
CC(C)Oc1ccc(C(=O)Nc2ccc(Cl)c(S(=O)(=O)Nc3ccc(Cl)cc3)c2)cc1	23	55*	/	90*	0
COCC(=O)Nc1ccc2c(c1)OC[C@H](C)N(Cc1ccccn1)C[C@@H](C)[C@H](OC)CN(C)C2=O	-5	/	-6	/	/
COC(=O)C1=C(C)N(c2ccc(Cl)cc2)/C(=C/c2ccc(O)cc2)C1=O	32	16	13	57*	4
CCOc1ccc(Br)cc1C1C(C(=O)OC)=C(N)Oc2cc(N(C)C)ccc21 (stereo not given)	/	5	/	53*	-6
CC(CNC(=S)Nc1cc(F)cc(F)c1)CSc1ccc(Cl)cc1 (stereo not given)	12	61*	10	23	5
CC(C)NC(=O)Nc1ccc2c(c1)CC(=O)N([C@H](C)CO)C[C@@H](C)[C@H](CN(C)CC1CCCCC1)O2	13	/	1	/	/
c1ccc(-c2nc(NCc3ccco3)c3ccccc3n2)nc1	17	-32	/	5	63*
SMILES	LGR2 antag	TROY signal inh	EWS-Fli block	TWEAK Fn14 block	EBV LMP1 NFkB
CC(=NNc1nc2ccccc2o1)c1cc2ccccc2cn1	-72	-19	27	34	57*
COc1ccc(/C=C/C(=O)c2c(C)cc(C)[nH]c2=O)c2ccccc12	0	13	23	11	11
Cc1ccc(C2/C(=C(/O)c3cnn(-c4ccccc4)c3C)C(=O)C(=O)N2CCN2CCOCC2)o1 (stereo not given)	/	-11	/	18	-6
CN(C)C(CNC(=O)CSc1nnc(-c2ccco2)o1)c1ccccc1 (stereo not given)	/	1	/	98*	-10
N#Cc1ccc(-c2ccc([C@H]3[C@@H](CO)N4CCCCN(S(=O)(=O)c5ccccc5)C[C@@H]34)cc2)cc1	21	/	-13	/	/
O=C(c1noc2c1CCCC2)N1CCCCC1	-6	-3	5	-15	68*
CCN(CC)CCNC(=O)c1ccc2c(c1NCCO)C(=O)c1ccccc1C2=O	/	43	-25	87*	/
CC(=O)N1CCN(C(=O)c2cc(C)nc3ccccc23)CC1	1	16	5	-11	0
CSCCC(NC(=O)C1CCCCC1)c1nc2ccccc2[nH]1 (stereo not given)	18	9	1	-3	/
CCCN1CCC(=NNC(=O)c2ccc(Br)o2)CC1	2	-32	0	20	-1
O=C(NCc1ccco1)C1CCN(C(=O)c2cc3sccc3n2Cc2ccc(Cl)cc2)CC1	/	45	/	50*	14
C(=NN1CCCCCC1)c1cccc2ccccc12	/	21	-17	14	-12
COc1cccc(/C=C/C(=O)OCC(=O)c2ccccc2)c1OC	-63	51*	-64	65*	-2
C[C@@H]1CN([C@@H](C)CO)C(=O)c2cc(NC(=O)C3CC3)ccc2O[C@H]1CN(C)Cc1ccc(C(=O)Nc2ccccc2N)cc1	-12	/	39	/	/
CN1c2ccc(-c3ccc(F)cc3)cc2[C@H]2[C@H](CCN2S(=O)(=O)c2ccc(F)cc2)[C@@H]1CO	12	/	55*	/	/
COc1ccc(-c2cc3c(=O)n(CC(=O)NCCCN4CCN(Cc5ccccc5)CC4)ncn3n2)cc1	14	-12	40	23	50*
CCOc1ccc(NC(=O)c2ccc(F)c(S(=O)(=O)N3CCN(c4ccccn4)CC3)c2)cc1	18	44	/	44	18
C(CCN1CCOCC1)CN1CCOCC1	3	64*	-5	-9	/
COC(=O)C[C@H]1CC[C@H]2[C@H](COc3ccc(NC(=O)Nc4cc(C)cc(C)c4)cc3C(=O)N2C)O1	-6	/	5	/	/
Cc1cccc(Nc2nc(-c3ccc4c(c3)OCCO4)cs2)c1	/	66*	/	70*	-57
CCCC(=O)Nc1ccc2c(c1)C(=O)N(C)[C@@H]1CC[C@H](CC(=O)NCc3ccccc3Cl)O[C@H]1CO2	17	/	?	/	/
COc1ccc(C(=O)CN(CCC(=O)O)S(=O)(=O)c2ccc([N+](=O)[O-])cc2)cc1	-15	-4	-7	-13	61*
C[C@@H]1CN([C@@H](C)CO)S(=O)(=O)c2ccc(C3=CCCC3)cc2O[C@H]1CN(C)C(=O)Cc1ccncc1	-10	/	-6	/	/
CC(C)c1nnc(NC(=O)CCc2ccccc2)s1	-24	-26	-23	-5	-2
CC(=O)N(C)c1ccc(OCC(O)Cn2c3ccc(Cl)cc3c3cc(Cl)ccc32)cc1 (stereo not given)	/	63*	/	48	-60
CCCCCCCCCCn1c2c(c(=N)c3c1CCC3)CCC2	/	57*	/	72*	?
O=C(Nc1ccc(Cl)cc1)N1C[C@@H]2[C@H](c3ccccc31)[C@@H](CO)N2C(=O)C1CC1	-14	/	-1	/	/

Bioassay records deposited in PubChem BioAssay by several laboratories.
